Tests used:
Experiment in all cases: PBM binding z-score (relative to random genomic background probes); higher = stronger binding; sequences stand for … in GC…GCGATTGACAGCGTAGAATGAAGG
[1] = tested on: RARb homodimer (NR concentration 270 nM)
In short: (§1)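 Binding z-scores were set against random background probes. The data came from custom Agilent 4×180K protein-binding microarrays carrying double-stranded probes with 34-nt variable regions, incubated 1 h with ligand-free nuclear receptor dimers. Partner-specific antibodies detected binding, and scanned fluorescence was regression-normalized.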

[2] = tested on: RARg:RXRa (NR concentration 270 nM, RXRa partner concentration 90 nM)
In short: as §1

[3] = tested on: RARg homodimer (NR concentration 270 nM)
In short: as §1

[4] = tested on: RXRa DBDmut IVT, anti-RXR (DBD mutation: RXRa K156A/R161A, NR concentration 90 nM)
In short: as §1

[5] = tested on: RXRa homodimer (NR concentration 180 nM)
In short: as §1

[6] = tested on: THRa:RXRa (NR concentration 90 nM, RXRa partner concentration 90 nM)
In short: as §1

[7] = tested on: THRa homodimer (NR concentration 90 nM)
In short: as §1

[8] = tested on: VDR:RXRa (NR concentration 270 nM, RXRa partner concentration 90 nM)
In short: as §1

[9] = tested on: VDR homodimer (NR concentration 270 nM)
In short: as §1

Row | Sequence | PBM binding z-score [1] | PBM binding z-score [2] | PBM binding z-score [3] | PBM binding z-score [4] | PBM binding z-score [5] | PBM binding z-score [6] | PBM binding z-score [7] | PBM binding z-score [8] | PBM binding z-score [9]
1 | CGTTACGGGTCACTCCAGGTTATAGCATCGGAGT | 3.08 | 4.49 | 4.8 | 1.5 | 4.86 | 4.97 | 0.567 | 4.5 | 1.17
2 | AGAACTAGGGCACGCTGAGTTGATAGCAGAGTAG | 0.535 | 0.967 | 1.49 | -0.125 | 0.504 | 0.309 | -0.568 | 0.303 | 0.21
3 | ATCTCTTGGTAAGACTCAGTTCAGTGAAGAACGC | 0.908 | 0.084 | 0.186 | 0.852 | -0.0369 | 0.736 | 1.13 | 0.946 | 1.76
4 | TCATATAGGTAAAAGGTGCAAGTCGGTGTGGTAA | 0.775 | 0.469 | 0.207 | 1.9 | 1.27 | 0.295 | -0.18 | 1.09 | 0.772
5 | AGAACGAGGGCACGCTGACTTGATAGCAGAGTAG | 1.15 | 1.84 | 1.95 | 1.66 | 1.34 | 1.76 | -0.184 | 1.02 | 0.649
6 | AGTCAAAGTTCAGGACGGGGTAACGTAAAGCACG | 3.27 | 5.09 | 4.51 | 2.98 | 3.43 | 3.8 | 1.55 | 3.34 | 2.58
7 | CAAACTAGGTCAAGAAGTCAAAGTCCGCTTCCCG | 3.2 | 4.44 | 4.23 | 1.32 | 2.97 | 2.65 | 0.74 | 1.93 | 0.478

Source: the supplement of paper PMC6555819
